Assay results as given in PubChem BioAssay.
Active and inactive are the calls of the source.

Columns and labels:
[1] = anti-His antibody binders, primary screen, artefact control for SMM control protein annotation, biochemical, small-molecule microarray, 635 nm fluorescence (AID 1128); details: anti-His Alexa647 antibody binding, higher = more signal;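 further: score merges feature fluorescence with signal-to-noise for each printed compound spot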
[2] = system: Human papillomavirus type 1a E7 protein (residues 1-88); experiment: HPV1a E7 small-molecule binders, primary screen, biochemical, small-molecule microarray, residues 1-88, 635 nm (AID 1129); details: small-molecule microarray binding, fluorescence 635 nm; higher = more signal
[3] = molecular target: Focal adhesion kinase 1 (Homo sapiens) (UniProt Q05397); experiment: small-molecule microarray binders of FAK, primary screen, biochemical, 635/667 nm fluorescence, BSA, DTT (AID 1130); details: PTK2 binding, 635 nm fluorescence, higher = more signal;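 further: composite of spot emission at 667 nm and signal to noise over triplicate slides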
Sequence of Focal adhesion kinase 1 (Homo sapiens) (Q05397 whole entry, looked up): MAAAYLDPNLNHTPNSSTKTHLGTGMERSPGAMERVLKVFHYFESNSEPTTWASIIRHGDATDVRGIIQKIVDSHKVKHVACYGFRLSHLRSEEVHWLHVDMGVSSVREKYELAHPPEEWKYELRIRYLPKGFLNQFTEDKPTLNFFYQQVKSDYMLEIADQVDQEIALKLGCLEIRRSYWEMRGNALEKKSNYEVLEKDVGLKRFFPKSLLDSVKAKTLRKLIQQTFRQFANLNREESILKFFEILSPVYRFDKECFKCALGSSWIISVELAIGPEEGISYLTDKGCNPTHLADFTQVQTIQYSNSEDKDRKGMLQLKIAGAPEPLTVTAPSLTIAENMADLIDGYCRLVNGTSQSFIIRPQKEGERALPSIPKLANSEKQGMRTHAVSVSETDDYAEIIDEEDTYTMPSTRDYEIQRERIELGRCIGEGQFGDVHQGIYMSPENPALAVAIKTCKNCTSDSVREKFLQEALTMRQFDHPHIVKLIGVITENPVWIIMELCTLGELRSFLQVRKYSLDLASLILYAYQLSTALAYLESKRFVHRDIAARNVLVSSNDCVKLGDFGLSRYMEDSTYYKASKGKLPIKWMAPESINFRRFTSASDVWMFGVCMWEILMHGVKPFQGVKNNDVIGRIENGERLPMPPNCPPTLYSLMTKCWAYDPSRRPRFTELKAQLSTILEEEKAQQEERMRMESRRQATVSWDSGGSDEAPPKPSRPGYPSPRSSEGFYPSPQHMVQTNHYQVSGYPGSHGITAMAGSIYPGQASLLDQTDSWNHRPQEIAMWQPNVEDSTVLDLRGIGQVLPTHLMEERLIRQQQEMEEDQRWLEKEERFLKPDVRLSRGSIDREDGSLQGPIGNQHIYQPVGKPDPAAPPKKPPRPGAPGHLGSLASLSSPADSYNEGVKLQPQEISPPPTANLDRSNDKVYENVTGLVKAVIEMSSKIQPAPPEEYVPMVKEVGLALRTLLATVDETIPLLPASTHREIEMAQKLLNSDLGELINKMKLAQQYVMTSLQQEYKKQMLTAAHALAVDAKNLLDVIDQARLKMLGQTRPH

[4] = system: Fibrinogen (Alexa647-labelled); experiment: fibrinogen binders on compound microarrays, profiling panel, artefact control for SMM control-protein annotation, biochemical, small-molecule microarray, 635/667 nm fluorescence (AID 1131); details: fibrinogen-A647 binding fluorescence, higher = more signal;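 further: z-score merges 667 nm fluorescence with per-spot signal-to-noise over triplicate slides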
[5] = molecular target: Follistatin (Homo sapiens) (UniProt P19883); experiment: follistatin binders on small-molecule microarrays, primary screen, biochemical, small-molecule microarray, 635/667 nm fluorescence (AID 1132); details: FST binding, 635 nm fluorescence, higher = more signal
Sequence of Follistatin (Homo sapiens) (P19883 whole entry, looked up): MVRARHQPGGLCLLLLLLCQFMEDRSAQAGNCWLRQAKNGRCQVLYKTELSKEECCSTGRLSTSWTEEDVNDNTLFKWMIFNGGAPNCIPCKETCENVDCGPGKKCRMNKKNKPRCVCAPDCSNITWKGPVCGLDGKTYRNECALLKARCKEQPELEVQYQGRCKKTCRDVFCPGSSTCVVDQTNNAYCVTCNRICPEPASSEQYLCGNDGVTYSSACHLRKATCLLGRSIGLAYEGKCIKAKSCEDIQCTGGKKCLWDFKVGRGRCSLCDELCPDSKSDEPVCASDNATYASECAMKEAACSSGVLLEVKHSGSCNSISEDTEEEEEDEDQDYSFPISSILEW

[6] = molecular target: Fibroblast growth factor 2 (Homo sapiens) (UniProt P09038); experiment: FGF2 binders on small-molecule microarrays, primary screen, biochemical, small-molecule microarray, 635/667 nm fluorescence (AID 1133); details: small-molecule microarray binding, FGF2, fluorescence 635/667; higher = more signal
Sequence of Fibroblast growth factor 2 (Homo sapiens) (P09038 whole entry, looked up): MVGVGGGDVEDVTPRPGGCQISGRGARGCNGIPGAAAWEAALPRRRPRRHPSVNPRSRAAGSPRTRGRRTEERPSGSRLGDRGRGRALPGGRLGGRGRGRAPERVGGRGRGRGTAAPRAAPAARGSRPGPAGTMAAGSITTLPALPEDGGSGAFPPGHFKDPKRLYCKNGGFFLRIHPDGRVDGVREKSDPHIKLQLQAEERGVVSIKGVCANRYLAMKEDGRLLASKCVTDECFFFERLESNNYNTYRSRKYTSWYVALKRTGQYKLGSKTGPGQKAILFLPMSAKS

[7] = mitochondrial membrane potential change in A549 cells, profiling panel, cell-based, JC-1 fluorescence, basal, 24 h, 100 nL (AID 1138); details: higher = more signal;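 further: A549 lung adenocarcinoma cells under basal conditions with no added stimulus; test concentration not given here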
[8] = system: Lefty1; experiment: Lefty1 binders on small-molecule microarrays, primary screen, biochemical, small-molecule microarray, 635/667 nm fluorescence (AID 1139); details: small-molecule microarray binding, fluorescence 635/667; higher = more signal
[9] = system: wheat germ agglutinin (Triticum aestivum), Alexa647-labelled; experiment: wheat germ agglutinin binders on compound microarrays, profiling panel, artefact control for SMM control-protein annotation, biochemical, small-molecule microarray, 635/667 nm fluorescence (AID 1140); details: WGA-A647 binding, 635 nm fluorescence, higher = more signal;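 further: score merges 667 nm feature emission with signal to noise over triplicate slides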
[10] = molecular target: Luciferin 4-monooxygenase (Photinus pyralis) (UniProt P08659); experiment: firefly luciferase enzyme inhibitors, primary screen, biochemical, luminescence, purified enzyme, 2006 set (AID 1141); details: SteadyGlo luminescence, 30 min, higher = more signal, called active from +8 up or from −8 down;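 further: cell-free assay with purified firefly luciferase at 100 ng per well in PBS; test concentration not given here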
Sequence of Luciferin 4-monooxygenase (Photinus pyralis) (P08659 whole entry, looked up): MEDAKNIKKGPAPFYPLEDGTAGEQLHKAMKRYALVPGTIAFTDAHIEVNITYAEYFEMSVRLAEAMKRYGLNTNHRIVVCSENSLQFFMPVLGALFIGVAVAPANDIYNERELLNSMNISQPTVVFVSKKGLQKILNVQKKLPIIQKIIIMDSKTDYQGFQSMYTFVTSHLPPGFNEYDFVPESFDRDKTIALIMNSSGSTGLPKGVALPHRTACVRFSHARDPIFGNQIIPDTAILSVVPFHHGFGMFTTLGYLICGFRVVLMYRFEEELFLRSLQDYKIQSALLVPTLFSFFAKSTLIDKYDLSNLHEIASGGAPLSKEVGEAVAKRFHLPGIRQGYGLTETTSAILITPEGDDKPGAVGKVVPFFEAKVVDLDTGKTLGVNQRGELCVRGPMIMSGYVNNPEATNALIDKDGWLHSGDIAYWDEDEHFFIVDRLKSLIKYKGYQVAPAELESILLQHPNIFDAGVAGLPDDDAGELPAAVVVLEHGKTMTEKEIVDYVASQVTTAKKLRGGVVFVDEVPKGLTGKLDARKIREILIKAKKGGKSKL

SMILES	composite z-score [1]	composite z-score [2]	composite z-score [3]	composite z-score [4]	composite z-score [5]	composite z-score [6]	z-score [7]	composite z-score [8]	composite z-score [9]	z-score [10]
CCOC(=O)[C@H](CC(C)C)NC(=O)CCC1CC(OC(=O)NCCc2ccc(F)cc2)CC2(CCCC(COC(=O)NCC(c3ccccc3)c3ccccc3)O2)O1 (stereo not given in full)	0.59	0.749	0.097	0.874	0.678	0.533	-0.642	0.875	0.737	0.897 (inactive)
CCC1=NOC(CCC2CC(OC(=O)NCc3cccc4c3OCO4)CC3(CCCC(COC(=O)NCCc4ccccc4OC)O3)O2)C1 (stereo not given)	0.0887	1.19	0.494	0.155	0.505	0.297	1.41	-0.0134	0.703	0.412 (inactive)
C[C@H]1CC[C@H]2C(=O)OC(CO)CN2[C@@H]1c1ccc(Br)cc1 (stereo not given in full)	0.58	-0.805	-0.442	0.276	0.124	-0.153	-0.486	-0.0811	0.162	-0.0741 (inactive)
CCOC(=O)[C@H](CC(C)C)NC(=O)CCC1CC(OC(=O)NCc2cccc3ccccc23)CC2(CCCC(COC(=O)NCCOc3ccccc3)O2)O1 (stereo not given in full)	0.907	1.15	0.0968	0.959	0.776	0.373	1.07	0.741	0.537	0.546 (inactive)
CCOC(=O)[C@H](Cc1ccccc1)NC(=O)CCC1CC(OC(=O)NCCc2ccc(F)cc2)CC2(CCCC(COC(=O)NCCCN3CCCC3=O)O2)O1 (stereo not given in full)	0.688	0.902	0.494	0.552	0.578	0.37	0.837	0.461	0.374	-0.241 (inactive)
CC(=O)Nc1ccc([C@@H]2N[C@H](C(=O)O)CC[C@H]2C)cc1	0.328	0.557	1.12	0.669	0.205	0.284	2.05	0.701	-0.11	-1.38 (inactive)
C=CC[C@@H]1C=C[C@H](ON=C(C)CCC(=O)OC[C@H]2O[C@H](C#Cc3ccccc3)C=C[C@@H]2Oc2ccc(C)cc2)[C@@H](CO)O1	-0.443	0.828	-0.0073	0.955	0.656	0.42	-0.0271	0.842	-0.0056	0.666 (inactive)
CCOC(=O)[C@H](Cc1ccccc1)NC(=O)CCC1CC(OC(=O)NCc2cccc3ccccc23)CC2(CCCC(COC(=O)NCCC(C)C)O2)O1 (stereo not given in full)	0.603	-0.431	-0.225	0.604	0.123	-0.278	-0.0858	0.129	0.757	0.871 (inactive)
C#CCCCON=C1C[C@@H](O)[C@@H](O)[C@@H]2[C@@H]3C(=O)N(c4ccc(F)cc4F)C(=O)[C@@H]3CC[C@H]12	0.968	1.02	0.208	0.894	0.424	0.322	0.0852	0.662	0.0156	0.573 (inactive)
CCN1C(=O)[C@H]2[C@H]3[C@H](O)[C@H](O)CC(=NOC[C@H]4O[C@H](c5ccccc5)C=C[C@@H]4Oc4ccc(OC)cc4)[C@@H]3CC[C@H]2C1=O	-0.157	0.829	-0.139	0.894	0.74	1.01	0.385	1.19	0.246	0.468 (inactive)
COC(=O)CC=C[C@@H](C)[C@@H](C=NOCC[C@@H]1C=C[C@H](OC(C)=O)[C@@H](COC(C)=O)O1)OC	-0.131	0.34	0.222	-0.902	0.73	0.785	0.493	0.66	-0.876	0.177 (inactive)
O=C1[C@H]2[C@H]3[C@H](O)[C@H](O)CC(=NOCc4ccccc4)[C@@H]3CC[C@H]2C(=O)N1c1ccc(F)cc1F	-0.0523	-0.406	0.757	0.416	0.072	0.359	-0.332	-0.0459	-0.141	0.0336 (inactive)
COC(=O)CC=C[C@@H](C)[C@H](OCc1cccc(-c2ccccc2)c1)C1CCCCC1	-0.791	-0.46	-0.0125	-0.14	0.768	-0.226	0.237	0.0133	0.534	-0.0245 (inactive)
CON=C1[C@H]2CCn3c(=O)n(-c4ccccc4)c(=O)n3[C@H]2[C@H](O)[C@@H]2O[C@H]12	1.95	0.574	0.295	0.148	0.743	0.986	0.758	0.695	0.168	-2.49 (inactive)
CON=C(C)CCC(=O)OC[C@H]1O[C@H](c2ccccc2)C=C[C@@H]1Oc1ccc(OC)cc1	1.25	-0.623	-0.0144	-0.45	0.252	0.48	0.472	0.415	-0.551	0.236 (inactive)
CCOC(=O)[C@H](Cc1ccccc1)NC(=O)CCC1CC(OC(=O)NCCc2ccc(F)cc2)CC2(CCCC(COC(=O)NCCc3ccc(Cl)cc3)O2)O1 (stereo not given in full)	1.03	1.09	0.671	0.832	0.326	0.996	0.699	0.583	0.105	0.361 (inactive)
COc1ccc(COC(=O)NN=C2C[C@@H](O)[C@@H](O)[C@@H]3[C@@H]4C(=O)N(c5cccc(Oc6ccccc6)c5)C(=O)[C@@H]4CC[C@@H]23)cc1	0.177	-0.181	-0.0032	0.238	-0.823	-0.415	-0.201	-0.282	0.485	0.891 (inactive)
COC(=O)CC=C[C@@H](C)[C@@H](C=NOC(C)CN1CCCc2nc(C)c(C)cc21)OC (stereo not given in full)	0.333	0.464	0.0673	0.233	0.6	0.604	-0.27	0.677	-0.0665	0.423 (inactive)
COc1cccc([C@H]2Oc3ccc(OC)cc3C(=NOC[C@@H](O)COCc3ccco3)[C@@H]2O)c1	0.232	-1.3	0.3	-2.19	-0.707	-0.51	-0.843	-0.488	-0.418	-2.4 (inactive)
CC(C)=CCCC(C)=CCON=C1C[C@@H](O)[C@@H](O)[C@@H]2[C@@H]3C(=O)N(C4CCCCC4)C(=O)[C@@H]3CC[C@@H]12	-0.216	0.0286	0.0165	-0.229	0.831	0.417	-0.64	0.791	-0.0783	0.335 (inactive)
CC(CCN1CCCCc2nc(C)c(C)cc21)=NO[C@H](C)c1cn([C@H](CO)Cc2ccccc2)nn1	0.566	-0.556	-0.0044	0.339	0.965	1.01	0.0726	1.08	-0.154	-1.09 (inactive)
CC(C)CON=C1C[C@@H](O)[C@@H](O)[C@@H]2[C@@H]3C(=O)N(c4ccc(F)cc4F)C(=O)[C@@H]3CC[C@H]12	0.686	1.11	0.436	0.424	0.714	0.375	-0.229	1.13	0.221	0.819 (inactive)
COc1cccc([C@H]2Oc3ccc(OC)cc3C(=NOC[C@@H](O)[C@H]3O[C@@H]4OC(C)(C)O[C@@H]4[C@H]3O)[C@@H]2O)c1	-1.33	0.372	0.263	0.213	0.418	0.318	-0.315	0.892	-0.0123	-4.03 (inactive)
CCCNC(=O)OC[C@H]1O[C@H](CCON=C(C)CCN2CCc3nc(CC)c(CC)cc3C2)C=C[C@@H]1Oc1ccc(OC)cc1	0.869	-0.476	0.512	0.564	0.248	-0.167	0.77	0.374	0.316	-0.512 (inactive)
COC(=O)[C@@H]1CC[C@H](C)[C@@H](c2ccc(C)cc2)N1C(=O)c1ccc(C=NO[C@@H](C)c2cn([C@H](CO)Cc3ccccc3)nn2)cc1	1.37	1.13	0.262	0.648	0.717	1.16	1.04	1.23	0.147	-0.249 (inactive)
